Tg IFNy HTS = T. gondii growth inhibition with IFN-gamma, primary screen, cell-based | Toxoplasma gondii growth in IFN-gamma-treated host cells; stronger effect = lower value | AID 1259416, 2018 | 69,000 tested, 3.8% active | activity change, negative = inhibition, % (test concentration not listed); in the data active means activity change below about -70%, passing the limit was not always enough;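 further: host cells are HeLa cells infected with Toxoplasma gondii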
Numbers without * were called inactive. The sample as a whole holds a higher share of hits than the screen did.

SMILES | Tg IFNy HTS
COCCN(Cc1sccc1C)C(=O)c1c(C)n(C)c2ccc(OC)cc12 | -30
CCCCNC(=O)c1cc2cccnc2n(Cc2ccccc2)c1=O | -6
Cc1ccc(CNC(=O)c2cc3cccnc3n(Cc3ccc(Cl)cc3)c2=O)cc1 | 30
CNC(=O)[C@@H]1CC2CN(C(=O)c3cnoc3C)CC2N1C(C)C (stereo partly specified) | 1
O=C(NCCc1ccccc1)c1cc2cccnc2n(Cc2ccccc2)c1=O | 29
CNC(=O)CN1CCOCC12CCN(c1ccc(C)nn1)CC2 | -1
COc1ccc2c(c1)C1(CCN(C(=O)c3ccc(F)c4ccccc34)CC1)CC2CC(=O)O (stereo unspecified) | -13
O=C(NCc1ccc(Cl)cc1)c1cc2cccnc2n(Cc2ccccc2)c1=O | -66
CN1CCC2(CCN(CCN)CC2)C1 | -10
COc1ccc(CNC(=O)c2cc3cccnc3n(Cc3ccccc3)c2=O)cc1 | -74*

Screening results (PubChem)
